# Source: article PMC12820563, “FoxP3 forms a head-to-head dimer in vivo and stabilizes its multimerization on adjacent microsatellites”
# Over roughly 16,000 sequences, “rpm ratio (pull-down/input)” has its median near 0.94; the highest 2% begin near 1.7. For the sample, the highest values were picked, then their nearest neighbours and some sequences at random.
# Target: T1, MBP-FoxP1dN (Mus musculus, UniProt P58462 326-579)
# T1 sequence: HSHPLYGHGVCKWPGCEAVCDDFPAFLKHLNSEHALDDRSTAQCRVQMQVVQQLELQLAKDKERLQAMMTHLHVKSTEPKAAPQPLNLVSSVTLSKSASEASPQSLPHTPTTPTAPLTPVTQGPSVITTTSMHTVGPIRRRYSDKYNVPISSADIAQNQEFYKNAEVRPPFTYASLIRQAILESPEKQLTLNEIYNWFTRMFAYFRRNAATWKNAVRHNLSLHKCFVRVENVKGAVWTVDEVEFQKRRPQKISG
# Assay: PD-seq (MBP pull-down with sequencing); 20 mM Tris-HCl pH 7.5, 100 mM NaCl, 1.5 mM MgCl2, 0.4 uM protein, 0.1 uM dsDNA library, 30 min, room temperature, amylose pull-down; high values mean tight binding
# Details: protein: recombinant; tags: His6-MBP; chain copies: 2; dsDNA, one strand shown
# How it was run: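 Protein and DNA were mixed at 0.4 µM and 0.1 µM and held for 30 min at room temperature in Tris pH 7.5 buffer with NaCl and MgCl2; the protein was a His6-MBP-tagged, N-terminally truncated mouse FoxP3 or FoxP1 fragment from E. coli, and the DNA a Klenow-filled double-stranded degenerate library. Amylose resin captured the complexes, which were washed three times. Binding is read as reads-per-million enrichment of pull-down versus input after Illumina sequencing, with replicates pooled.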
row,Sequence,binding signal
1,GATGATTGTTCTCCCAGCTGATGAATTTTGAATTTCGAGTAAACAAATTTTCCTAATCTTTCTGTTCAAGCGCCATCTAC,0.984 RPM ratio (pull-down/input)
2,GATGATTGTTCTCCCAGCTGATGAATTAACAAGGTCGAGTAAACAAATTTTCCTAATCTTTCTGTTCAAGCGCCATCTAC,1 RPM ratio (pull-down/input)
3,GATGATTGTTCTCCCAGCTGATGAATTTACTAAGTCGAGTAAACAAATTTTCCTAATCTTTCTGTTCAAGCGCCATCTAC,1.29 RPM ratio (pull-down/input)
4,GATGATTGTTCTCCCAGCTGATGAATTATATGTATCGAGTAAACAAATTTTCCTAATCTTTCTGTTCAAGCGCCATCTAC,1.41 RPM ratio (pull-down/input)
5,GATGATTGTTCTCCCAGCTGATGAATTTTATTTCTCGAGTAAACAAATTTTCCTAATCTTTCTGTTCAAGCGCCATCTAC,1.16 RPM ratio (pull-down/input)
6,GATGATTGTTCTCCCAGCTGATGAATTGTTTCCTTCGAGTAAACAAATTTTCCTAATCTTTCTGTTCAAGCGCCATCTAC,1.44 RPM ratio (pull-down/input)
7,GATGATTGTTCTCCCAGCTGATGAATTCATAAACTCGAGTAAACAAATTTTCCTAATCTTTCTGTTCAAGCGCCATCTAC,1.07 RPM ratio (pull-down/input)
8,GATGATTGTTCTCCCAGCTGATGAATTGTGATGATCGAGTAAACAAATTTTCCTAATCTTTCTGTTCAAGCGCCATCTAC,1.42 RPM ratio (pull-down/input)
9,GATGATTGTTCTCCCAGCTGATGAATTACATTTATCGAGTAAACAAATTTTCCTAATCTTTCTGTTCAAGCGCCATCTAC,1.52 RPM ratio (pull-down/input)
10,GATGATTGTTCTCCCAGCTGATGAATTCGGGTTCTCGAGTAAACAAATTTTCCTAATCTTTCTGTTCAAGCGCCATCTAC,0.806 RPM ratio (pull-down/input)
11,GATGATTGTTCTCCCAGCTGATGAATTTCTACGATCGAGTAAACAAATTTTCCTAATCTTTCTGTTCAAGCGCCATCTAC,0.948 RPM ratio (pull-down/input)
12,GATGATTGTTCTCCCAGCTGATGAATTTTGTTATTCGAGTAAACAAATTTTCCTAATCTTTCTGTTCAAGCGCCATCTAC,2.37 RPM ratio (pull-down/input)
13,GATGATTGTTCTCCCAGCTGATGAATTCGATTGCTCGAGTAAACAAATTTTCCTAATCTTTCTGTTCAAGCGCCATCTAC,0.842 RPM ratio (pull-down/input)
14,GATGATTGTTCTCCCAGCTGATGAATTCGTTTATTCGAGTAAACAAATTTTCCTAATCTTTCTGTTCAAGCGCCATCTAC,1.25 RPM ratio (pull-down/input)
15,GATGATTGTTCTCCCAGCTGATGAATTGCTTATTTCGAGTAAACAAATTTTCCTAATCTTTCTGTTCAAGCGCCATCTAC,1.62 RPM ratio (pull-down/input)
16,GATGATTGTTCTCCCAGCTGATGAATTATCTGTATCGAGTAAACAAATTTTCCTAATCTTTCTGTTCAAGCGCCATCTAC,1.1 RPM ratio (pull-down/input)
17,GATGATTGTTCTCCCAGCTGATGAATTAGGCTTGTCGAGTAAACAAATTTTCCTAATCTTTCTGTTCAAGCGCCATCTAC,0.93 RPM ratio (pull-down/input)

row,Sequence,binding signal
1,GATGATTGTTCTCCCAGCTGATGAATTGAGTTCGTCGAGTAAACAAATTTTCCTAATCTTTCTGTTCAAGCGCCATCTAC,0.82 RPM ratio (pull-down/input)
2,GATGATTGTTCTCCCAGCTGATGAATTTTGAGGGTCGAGTAAACAAATTTTCCTAATCTTTCTGTTCAAGCGCCATCTAC,0.774 RPM ratio (pull-down/input)
3,GATGATTGTTCTCCCAGCTGATGAATTCCAAGGATCGAGTAAACAAATTTTCCTAATCTTTCTGTTCAAGCGCCATCTAC,0.795 RPM ratio (pull-down/input)
4,GATGATTGTTCTCCCAGCTGATGAATTTTGATTATCGAGTAAACAAATTTTCCTAATCTTTCTGTTCAAGCGCCATCTAC,1.79 RPM ratio (pull-down/input)
5,GATGATTGTTCTCCCAGCTGATGAATTCCCTGATTCGAGTAAACAAATTTTCCTAATCTTTCTGTTCAAGCGCCATCTAC,0.807 RPM ratio (pull-down/input)
6,GATGATTGTTCTCCCAGCTGATGAATTTGCAAAATCGAGTAAACAAATTTTCCTAATCTTTCTGTTCAAGCGCCATCTAC,1.13 RPM ratio (pull-down/input)
7,GATGATTGTTCTCCCAGCTGATGAATTTATGTTTTCGAGTAAACAAATTTTCCTAATCTTTCTGTTCAAGCGCCATCTAC,2.76 RPM ratio (pull-down/input)
8,GATGATTGTTCTCCCAGCTGATGAATTATTTCTTTCGAGTAAACAAATTTTCCTAATCTTTCTGTTCAAGCGCCATCTAC,1.17 RPM ratio (pull-down/input)
9,GATGATTGTTCTCCCAGCTGATGAATTCCTGATGTCGAGTAAACAAATTTTCCTAATCTTTCTGTTCAAGCGCCATCTAC,1.08 RPM ratio (pull-down/input)
10,GATGATTGTTCTCCCAGCTGATGAATTTGCCTCCTCGAGTAAACAAATTTTCCTAATCTTTCTGTTCAAGCGCCATCTAC,0.95 RPM ratio (pull-down/input)
11,GATGATTGTTCTCCCAGCTGATGAATTTGCTTACTCGAGTAAACAAATTTTCCTAATCTTTCTGTTCAAGCGCCATCTAC,1.69 RPM ratio (pull-down/input)
12,GATGATTGTTCTCCCAGCTGATGAATTACAAATATCGAGTAAACAAATTTTCCTAATCTTTCTGTTCAAGCGCCATCTAC,2.21 RPM ratio (pull-down/input)
13,GATGATTGTTCTCCCAGCTGATGAATTAAACATATCGAGTAAACAAATTTTCCTAATCTTTCTGTTCAAGCGCCATCTAC,1.4 RPM ratio (pull-down/input)
14,GATGATTGTTCTCCCAGCTGATGAATTTACGTCGTCGAGTAAACAAATTTTCCTAATCTTTCTGTTCAAGCGCCATCTAC,1.25 RPM ratio (pull-down/input)
15,GATGATTGTTCTCCCAGCTGATGAATTTTATGTATCGAGTAAACAAATTTTCCTAATCTTTCTGTTCAAGCGCCATCTAC,1.71 RPM ratio (pull-down/input)
16,GATGATTGTTCTCCCAGCTGATGAATTATCTGTCTCGAGTAAACAAATTTTCCTAATCTTTCTGTTCAAGCGCCATCTAC,0.945 RPM ratio (pull-down/input)
